# According to PubChem BioAssay (EPA / NIEHS):
# Values joined by “and” are separate entries in the source; they are usually repeats but may differ in a detail not shown here. Equal values may be shown once. Records with an inconclusive call do not appear. The source holds several records for some structures; these can differ, active in one and inactive in another. Active and inactive are the calls of the source. Rule for the calls: active = hit-call score of the fitted dose curve at least 0.9, where 1 is the maximum; inconclusive = response in the unintended direction; inactive = score below 0.9.
# Legend:
# [1] = TOX21_p53_BLA_p3_viability: Viability Assessment in the Tox21 HCT-116 p53 Agonism Beta-lactamase Assay, Phase 3 (AID 2283593);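 note: cells exposed to compound for 16 h before reading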
# Procedure, shortened: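 Cellular ATP was quantified by CellTiter-Glo luminescence, read after 30 min at room temperature. Beforehand, HCT116 cells (4000/well) received compound 5 h post-seeding, 217-fold diluted from DMSO, then incubated 16 h at 37C.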
# [2] = TOX21_p53_BLA_p4_viability: Viability Assessment in the Tox21 HCT-116 p53 Agonism Beta-lactamase Assay, Phase 4 (AID 2283597);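 note: hits lower the luminescence signal meaning cytotoxicity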
# Procedure, shortened: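 Viability is taken as cellular ATP: after 16 h compound exposure of HCT116 cells and a 2 h room-temperature CCF4-AM substrate step, CellTiter-Glo reagent is added and luminescence is measured 30 min later.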
# [3] = target: Cellular tumor antigen p53 (Homo sapiens) (UniProt P04637); assay: TOX21_p53_BLA_p5_ratio: Tox21 HCT-116 p53 Agonism Beta-lactamase Assay, Ratio, Phase 5 (AID 2283599)
# Procedure, shortened: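 Beta-lactamase reporter ratio (blue 460 nm over green 530 nm, 405 nm excitation) after 2 h CCF4-AM loading, in HCT-116 cells exposed 16 h at 37 C to compounds pinned at 217-fold dilution. Increases relative to DMSO baseline scored.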
# [4] = target: Cellular tumor antigen p53 (Homo sapiens) (UniProt P04637); assay: TOX21_p53_BLA_p3_ratio: Tox21 HCT-116 p53 Agonism Beta-lactamase Assay, Ratio, Phase 3 (AID 2283596)
# Procedure, shortened: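 Cells were seeded at 4000/well, rested 5 h at 37C, then dosed with DMSO compound solutions (217-fold dilution) for 16 h. CCF4-AM substrate was loaded for 2 h at room temperature, and the 460/530 nm emission ratio was fitted for gain of signal versus DMSO.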
# [5] = TOX21_p53_BLA_p5_viability: Viability Assessment in the Tox21 HCT-116 p53 Agonism Beta-lactamase Assay, Phase 5 (AID 2283600)
# Procedure, shortened: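 Viability is taken from cellular ATP content, measured by luciferase luminescence in the same wells after the beta-lactamase ratio read. Cells are seeded at 4000 per well and exposed to DMSO-dissolved compounds, diluted 217-fold, for 16 h.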
# [6] = target: Cellular tumor antigen p53 (Homo sapiens) (UniProt P04637); assay: TOX21_p53_BLA_p4_ratio: Tox21 HCT-116 p53 Agonism Beta-lactamase Assay, Ratio, Phase 4 (AID 2283601)
# Procedure, shortened: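 Signal is the blue/green (460nm/530nm) ratio of cleaved versus uncleaved CCF4-AM substrate, read after 2 h substrate loading. Cells were HCT116 carrying the p53-responsive beta-lactamase reporter, dosed 16 h at 37C, 5% CO2; CellTiter-Glo measured in parallel.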
# [7] = system: Thyroperoxidase (TPO), gene 54314; assay: CCTE_Simmons_AUR_rTPO: CCTE's Amplex UltraRed Assay for Thyroperoxidase (TPO) Inhibition, Simmons Lab (AID 2283662);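 for AC50: potency for loss of signal meaning inhibition of peroxidase activity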
# Procedure, shortened: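 Cell-free peroxidase activity assay using rat thyroid gland microsomes with excess H2O2 (300 uM) and 25 uM Amplex UltraRed. Compounds tested from 5 nM to 87.5 uM; fluorescence measured after 30 min at 37C, analysed relative to DMSO baseline.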
# [8] = CCTE_Simmons_CellTiterGLO_HEK293T: Viability Assessment in CCTE's Assays for Thyroperoxidase (TPO) Inhibition, Simmons Lab (AID 2283665);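 for AC50: cells exposed to compound for 24 h before readout; actives reduce ATP signal below DMSO vehicle meaning cytotoxicity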
# Procedure, shortened: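 Luciferase-coupled ATP content after 24 h exposure gives viability; 8-point series from 5 nM to 87.5 uM final in 0.5% DMSO. Human HEK293T cells, 1% FBS medium, three biological replicates, dichlone positive control.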
# Cellular tumor antigen p53 (Homo sapiens), sequence (P04637 whole entry, looked up): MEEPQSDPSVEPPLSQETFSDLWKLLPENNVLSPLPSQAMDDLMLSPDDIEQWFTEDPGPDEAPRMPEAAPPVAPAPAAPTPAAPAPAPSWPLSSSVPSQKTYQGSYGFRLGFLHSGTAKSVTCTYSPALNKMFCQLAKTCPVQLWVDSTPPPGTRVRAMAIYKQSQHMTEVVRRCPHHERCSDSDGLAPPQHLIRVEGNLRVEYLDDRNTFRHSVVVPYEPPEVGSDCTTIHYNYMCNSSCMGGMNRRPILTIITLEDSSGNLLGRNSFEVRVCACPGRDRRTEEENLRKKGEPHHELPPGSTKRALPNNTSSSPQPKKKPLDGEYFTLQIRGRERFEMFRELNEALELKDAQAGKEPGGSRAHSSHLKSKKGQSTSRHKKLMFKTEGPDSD
structure (smiles),measurement,setting,value
[Cl][Nd]([Cl])[Cl],outcome,[1],inactive
same,outcome,[2],inactive
same,outcome,[3],inactive
O=P(O)(O)Oc1ccccc1,outcome,[4],inactive
same,outcome,[2],inactive
same,outcome,[3],inactive
same,outcome,[5],inactive
CC1=CC[C@H]2C[C@@H]1C2(C)C,outcome,[2],inactive
CCCCCC/C=C\CCCCCCCC(=O)O,AC50,[1],76.5 µM (active)
same,outcome,[4],inactive
same,outcome,[5],inactive
same,outcome,[6],inactive
CC(=O)[C@H]1[C@H](C#N)C[C@H]2[C@@H]3CC=C4C[C@@H](O)CC[C@]4(C)[C@H]3CC[C@@]21C,outcome,[2],inactive
same,outcome,[5],inactive
same,outcome,[6],inactive
CC(=O)c1ccc2c(c1)CCCC2,outcome,[1],inactive
same,outcome,[4],inactive
same,outcome,[6],inactive
O=c1n(CCO)c(=O)n(CCO)c(=O)n1CCO,outcome,[4],inactive
same,outcome,[2],inactive
same,outcome,[3],inactive
same,outcome,[5],inactive
N#CCc1ccc(Cl)cc1Cl,outcome,[2],inactive
same,outcome,[3],inactive
same,outcome,[6],inactive
C=C(C)[C@H]1CC=C(C)CC1,outcome,[3],inactive
same,outcome,[6],inactive
CCN(Cc1cccc(S(=O)(=O)O)c1)c1ccc(C(=C2C=CC(=[N+](CC)Cc3cccc(S(=O)(=O)[O-])c3)C=C2)c2ccccc2)cc1,outcome,[1],inactive
same,outcome,[2],inactive
same,outcome,[3],inactive
same,outcome,[6],inactive
C=C1[C@H]2CC[C@@H]3[C@H]2C(C)(C)CCC[C@]13C,outcome,[4],inactive
same,outcome,[2],inactive
O=C(O)c1cc(Cl)cc([N+](=O)[O-])c1Cl,outcome,[2],inactive
same,outcome,[5],inactive
same,outcome,[6],inactive
CCCCC(CC)COC(=O)c1ccccc1O (stereo not drawn),outcome,[1],inactive
same,outcome,[2],inactive
same,outcome,[5],inactive
same,outcome,[6],inactive
C=CCOc1c(Br)cc(Br)cc1Br,outcome,[1],inactive
same,outcome,[4],inactive
same,outcome,[3],inactive
same,outcome,[5],inactive
O=C(C(Cl)Cl)N1CCOC12CCCCC2,outcome,[4],inactive
same,outcome,[2],inactive
COC(=O)/C=C\C(=O)O,outcome,[1],inactive
same,outcome,[5],inactive
same,outcome,[6],inactive
CCCCCc1ccc(Cl)cc1,outcome,[4],inactive
same,outcome,[3],inactive
CCCCCCCC[N+](C)(CCCCCCCC)CCCCCCCC,AC50,[7],23.7 µM (active)
same,AC50,[8],7.14 µM (active)
Cc1ccc(N/N=c2\c(=O)cc/c(=N/Nc3ccc(S(=O)(=O)O)cc3)c2=O)c(C)c1,outcome,[1],inactive
same,outcome,[2],inactive
same,outcome,[3],inactive
same,outcome,[5],inactive
same,outcome,[6],inactive
same,AC50,[7],28.9 µM (active)
same,AC50,[8],76.6 µM (active)
OCCN(CCO)c1ccccc1,outcome,[1],inactive
same,outcome,[3],inactive
same,outcome,[5],inactive
C=C(C)C(=O)OCC(C)C,outcome,[1],inactive
same,outcome,[4],inactive
same,outcome,[3],inactive
COCCOCCOCCOCCOC,outcome,[2],inactive
same,outcome,[5],inactive
same,outcome,[6],inactive
CC(C)(C)c1ccc(N)cc1,AC50,[7],0.106 µM (active)
same,outcome,[8],inactive
O=S1(=O)OC(c2ccc(O)cc2)(c2ccc(O)cc2)c2ccccc21,AC50,[7],24.9 µM (active) and 22.2 µM (active)
same,AC50,[8],72 µM (active)
same,outcome,[8],inactive
O=C(O)Cc1c(Cl)ccc(Cl)c1Cl,outcome,[4],inactive
same,outcome,[2],inactive
same,outcome,[5],inactive
CCOCC(=O)O,outcome,[4],inactive
same,outcome,[2],inactive
same,outcome,[5],inactive
CC1=CC[C@H](C(C)C)C=C1,outcome,[1],inactive
same,outcome,[2],inactive
same,outcome,[5],inactive
CCOC(=O)CC(C(C)=O)C(C)=O,outcome,[1],inactive
same,outcome,[4],inactive
same,outcome,[3],inactive
CC(CC=O)c1ccccc1 (stereo not drawn),outcome,[1],inactive
same,outcome,[4],inactive
same,outcome,[2],inactive
same,outcome,[5],inactive
CC(=O)Oc1ccc(C(C)=O)cc1,outcome,[1],inactive
same,outcome,[4],inactive
same,outcome,[5],inactive
CC/C=C\C/C=C\C/C=C\CCCCCCCC(=O)O,AC50,[7],28.7 µM (active)
same,outcome,[8],inactive
CC(C)(C)c1ccc(-c2ccc(C(C)(C)C)cc2)cc1,outcome,[7],inactive
O=S(=O)(O)c1ccc2cc(O)c(S(=O)(=O)O)cc2c1,outcome,[1],inactive
same,outcome,[2],inactive
same,outcome,[3],inactive
same,outcome,[5],inactive
CCCCC/C=C\CCC=O,outcome,[1],inactive
same,outcome,[4],inactive
same,outcome,[2],inactive
same,outcome,[3],inactive
same,outcome,[6],inactive
C[Si](C)O[Si](C)(C)O[Si](C)(C)O[Si](C)C,outcome,[4],inactive
same,outcome,[5],inactive
CCc1ccc2c(c1)C(=O)c1ccccc1C2=O,outcome,[1],inactive
same,outcome,[5],inactive
CCCCCCCCC(=O)OCC,outcome,[4],inactive
same,outcome,[2],inactive
same,outcome,[3],inactive
same,outcome,[5],inactive
